# Assay results reported in PubChem BioAssay.
# Inconclusive results are not listed. The source made the active and inactive calls. Unless noted, cut-off not given; nearly all actives show AC50 up to about 26 µM.
# Key:
# [1] = viability loss in pontine glioma line – cell-based, SU-DIPG-XVII, MIPE5.0, CellTiter-Glo, qHTS, dose response (AID 1347060); conditions: CellTiter-Glo ATP luminescence;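 on AC50: cells exposed to compound for 48 hours before viability readout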
# [2] = viability loss in pontine glioma line – cell-based, SU-DIPG-XIII, MIPE5.0, CellTiter-Glo, qHTS, dose response (AID 1347064; cut-off not given, nearly all actives have AC50 up to about 23 µM;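 on AC50: cells exposed to compound for 48 hours before the viability read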); conditions: CellTiter-Glo ATP luminescence
# [3] = viability loss in pontine glioma line – cell-based, SU-DIPG-XXV, MIPE5.0, CellTiter-Glo, qHTS, dose response (AID 1347065); conditions: CellTiter-Glo ATP luminescence;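 further: cells exposed to compound for 48 hours before ATP readout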
# [4] = JHH-DIPG-1 glioma cell viability, MIPE5.0 library, CellTiter-Glo luminescence, qHTS (AID 1347067); conditions: JHH-DIPG-1 glioma viability, CellTiter-Glo ATP luminescence;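 further: cells exposed to compound for 48 hours before readout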
# [5] = growth inhibition of DIPG cells – cell-based, MIPE4.0 library, CellTiter-Glo luminescence, qHTS (AID 1347066; cut-off not given, nearly all actives have AC50 up to about 30 µM;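 further: cells exposed to compound for 48 hours before readout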); conditions: SU-DIPG-VI viability, CellTiter-Glo ATP luminescence
# [6] = growth inhibition of DIPG cells – cell-based, MIPE5.0 library, qHTS (AID 1347068; cut-off not given, nearly all actives have IC50 up to about 30 µM;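 on IC50: cells exposed to compound for 48 hours before viability readout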); conditions: SU-DIPG-XXV viability
# [7] = compounds altering HSF1 focus formation in cells – imaging, Selleck Cancer Library (AID 1347162; in the data active means plate-normalised HSF1 focus index below about 0.46); conditions: human cells, HSF1 nuclear foci imaging, at 10 µM; SSMD: measured here: HSF1 foci SSMD mean; cell count: measured here: cell number; plate-normalised HSF1 focus index: stronger effect = lower value
# [8] = viability loss with induced miR-34 in A549 – imaging, A549 dox-inducible miR-34, nuclei and caspase counts, primary screen (AID 1347080;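 active means compounds whose cell count with miR-34 switched on is under 0.7 times the count with it off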); conditions: A549 miR-34 inducible, Hoechst nuclei count, 48 h
# [9] = MELAS cybrid and Rieske KO viability enhancers – cell-based, MELAS cybrids, Rieske KO mouse fibroblasts, CellTiter-Glo, primary screen (AID 1508586;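 active means mean z-score across replicates of 1.96 or higher in either the MELAS or the Rieske mutant cell line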;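 further: z relative to plate mean and SD of compound and empty wells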); conditions: low glucose
# [10] = drug combination growth inhibition, ovarian cancer – cell-based, oncology-focused library, rucaparib conditional, profiling panel (AID 1508598;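 active means normalized viability below 100% at a tested concentration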); conditions: patient-derived ovarian cancer cells, CellTiter-Glo viability, 144 h, stronger effect = lower value
smiles,measurement,setting,value
NC(=O)c1cccc2c(NC(CN3CCC3)c3ccc(Cl)c(C(F)(F)F)c3)ncnc12 (stereo unspecified),AC50,[1],11.8 µM (active)
same,AC50,[2],3.72 µM (active)
same,AC50,[3],2.95 µM (active)
same,AC50,[4],11.8 µM (active)
O=C(C[C@@H]1C/C=C\CCC(=O)O[C@H](c2ccccc2)CNC1=O)NCc1ccc(Cl)cc1,outcome,[1],inactive
same,outcome,[2],inactive
same,outcome,[3],inactive
same,outcome,[5],inactive
same,outcome,[4],inactive
same,outcome,[6],inactive
O=C(c1ccc(Nc2nc(C3CC3)cn3c(-c4cn[nH]c4)cnc23)c(F)c1)N1CCOCC1,AC50,[1],5.25 µM (active)
same,AC50,[2],5.9 µM (active)
same,AC50,[3],3.72 µM (active)
same,AC50,[4],2.63 µM (active)
CC[C@@H](C)Nc1cc(C(=O)NC2CC3CC[C@@H](C2)N3c2ccc(C(=O)C3CC3)cn2)c(C)cc1C(N)=O (stereo partly specified),AC50,[1],0.118 µM (active)
same,AC50,[2],0.166 µM (active)
same,AC50,[3],0.0934 µM (active)
same,AC50,[4],0.148 µM (active)
Cc1cc(O)c(-c2ccc([C@@H](C)CN)cc2)c2c1[nH]c(=O)c1sccc12,AC50,[1],0.118 µM (active)
same,AC50,[2],0.148 µM (active)
same,AC50,[3],0.148 µM (active)
COc1cc(OC)cc(N2CCN(C(=O)Nc3nc4cc(F)ccc4nc3OC)CC2)c1,AC50,[1],0.833 µM (active)
same,AC50,[2],2.63 µM (active)
same,AC50,[3],1.48 µM (active)
same,AC50,[4],1.32 µM (active)
Nc1ccc(/C=C/C(=O)NCc2cc3cc(-c4ccc(C(=O)N5CCC(F)(F)CC5)cc4)cc(-c4ccc(F)cc4)c3o2)cn1,AC50,[1],0.105 µM (active)
same,AC50,[2],0.372 µM (active)
same,AC50,[3],0.742 µM (active)
same,AC50,[4],0.525 µM (active)
O=c1cc(N2CCOCC2)oc2c(-c3ccc4c(c3)OCCO4)csc12,AC50,[1],5.25 µM (active)
same,AC50,[2],6.61 µM (active)
same,AC50,[3],8.33 µM (active)
same,AC50,[4],7.42 µM (active)
CCOc1ccc(Cc2cc([C@@H]3O[C@H](CO)[C@@H](O)[C@H](O)[C@H]3O)ccc2Cl)cc1,outcome,[1],inactive
same,outcome,[2],inactive
same,outcome,[3],inactive
same,outcome,[5],inactive
same,outcome,[4],inactive
same,outcome,[6],inactive
same,SSMD,[7],1.4
same,cell count,[7],6780
same,plate-normalised HSF1 focus index,[7],1.07 (inactive)
CN1CCN(c2cccc(Nc3nc4c(-c5ccc(S(C)(=O)=O)cc5)cccn4n3)c2)CC1,AC50,[1],16.6 µM (active)
same,AC50,[2],16.6 µM (active)
same,AC50,[3],11.8 µM (active)
same,AC50,[5],23.5 µM (active)
same,AC50,[4],20.9 µM (active)
same,IC50,[6],11.8 µM (active)
same,fold change,"[8]; stronger effect = lower value, cell number ratio, induced over uninduced",0.892 (inactive)
same,fold change,[8]; measured here: relative caspase fold change +Dox/-Dox,0.496
same,cell count,"[8]; measured here: total cells with miR-34 induction, stronger effect = lower value",5770
same,cell count,[8]; measured here: total cells without miR-34 induction,6470
same,SSMD,[7],-2.58
same,cell count,[7],6270
same,plate-normalised HSF1 focus index,[7],0.914 (inactive)
same,z-score,"[9]; MELAS cybrid survival, CellTiter-Glo 48 h, stronger effect = higher value",-0.221 (inactive)
same,z-score,"[9]; Rieske KO mouse fibroblast survival, CellTiter-Glo 72 h",0.00545
same,viability,"[10]; at 0.000305 µM, OCI-C5x cells, with rucaparib 10 µM, 100% = cells with rucaparib alone",113% (inactive)
same,viability,"[10]; at 0.000305 µM, OCI-C5x cells, without rucaparib",104% (inactive)
same,viability,"[10]; at 0.000305 µM, OCI-P5x cells, with rucaparib 20 µM, 100% = cells with rucaparib alone",101% (inactive)
same,viability,"[10]; at 0.000305 µM, OCI-P5x cells, without rucaparib",90.7% (active)
same,viability,"[10]; at 0.00122 µM, OCI-C5x cells, with rucaparib 10 µM, 100% = cells with rucaparib alone",115% (inactive)
same,viability,"[10]; at 0.00122 µM, OCI-C5x cells, without rucaparib",112% (inactive)
same,viability,"[10]; at 0.00122 µM, OCI-P5x cells, with rucaparib 20 µM, 100% = cells with rucaparib alone",109% (inactive)
same,viability,"[10]; at 0.00122 µM, OCI-P5x cells, without rucaparib",96.6% (active)
same,viability,"[10]; at 0.00488 µM, OCI-C5x cells, with rucaparib 10 µM, 100% = cells with rucaparib alone",114% (inactive)
same,viability,"[10]; at 0.00488 µM, OCI-C5x cells, without rucaparib",123% (inactive)
same,viability,"[10]; at 0.00488 µM, OCI-P5x cells, with rucaparib 20 µM, 100% = cells with rucaparib alone",107% (inactive)
same,viability,"[10]; at 0.00488 µM, OCI-P5x cells, without rucaparib",104% (inactive)
same,viability,"[10]; at 0.0195 µM, OCI-C5x cells, with rucaparib 10 µM, 100% = cells with rucaparib alone",115% (inactive)
same,viability,"[10]; at 0.0195 µM, OCI-C5x cells, without rucaparib",125% (inactive)
same,viability,"[10]; at 0.0195 µM, OCI-P5x cells, with rucaparib 20 µM, 100% = cells with rucaparib alone",117% (inactive)
same,viability,"[10]; at 0.0195 µM, OCI-P5x cells, without rucaparib",107% (inactive)
same,viability,"[10]; at 0.0781 µM, OCI-C5x cells, with rucaparib 10 µM, 100% = cells with rucaparib alone",114% (inactive)
same,viability,"[10]; at 0.0781 µM, OCI-C5x cells, without rucaparib",129% (inactive)
same,viability,"[10]; at 0.0781 µM, OCI-P5x cells, with rucaparib 20 µM, 100% = cells with rucaparib alone",112% (inactive)
same,viability,"[10]; at 0.0781 µM, OCI-P5x cells, without rucaparib",99.2% (active)
same,viability,"[10]; at 0.313 µM, OCI-C5x cells, with rucaparib 10 µM, 100% = cells with rucaparib alone",113% (inactive)
same,viability,"[10]; at 0.313 µM, OCI-C5x cells, without rucaparib",128% (inactive)
same,viability,"[10]; at 0.313 µM, OCI-P5x cells, with rucaparib 20 µM, 100% = cells with rucaparib alone",115% (inactive)
same,viability,"[10]; at 0.313 µM, OCI-P5x cells, without rucaparib",111% (inactive)
same,viability,"[10]; at 1.25 µM, OCI-C5x cells, with rucaparib 10 µM, 100% = cells with rucaparib alone",115% (inactive)
same,viability,"[10]; at 1.25 µM, OCI-C5x cells, without rucaparib",138% (inactive)
same,viability,"[10]; at 1.25 µM, OCI-P5x cells, with rucaparib 20 µM, 100% = cells with rucaparib alone",112% (inactive)
same,viability,"[10]; at 1.25 µM, OCI-P5x cells, without rucaparib",111% (inactive)
same,viability,"[10]; at 5 µM, OCI-C5x cells, with rucaparib 10 µM, 100% = cells with rucaparib alone",110% (inactive)
same,viability,"[10]; at 5 µM, OCI-C5x cells, without rucaparib",206% (inactive)
same,viability,"[10]; at 5 µM, OCI-P5x cells, with rucaparib 20 µM, 100% = cells with rucaparib alone",45% (active)
same,viability,"[10]; at 5 µM, OCI-P5x cells, without rucaparib",77.6% (active)
O=c1sn(-c2cccc3ccccc23)c(=O)n1Cc1ccccc1,AC50,[1],23.5 µM (active)
same,AC50,[2],13.2 µM (active)
same,AC50,[3],14.8 µM (active)
same,AC50,[4],3.72 µM (active)
N#Cc1c(N)nc(N)nc1N[C@H](c1nc2c(F)ccc(Cl)c2c(=O)n1-c1cccnc1)C1CC1,AC50,[1],18.6 µM (active)
same,AC50,[2],13.2 µM (active)
same,AC50,[3],11.8 µM (active)
